Data from PubChem BioAssay (Tox21).
Results filed as inconclusive are left out. The source made the active and inactive calls. Unless noted, the call rests on the fitted dose curve; in most records, active means well fitted curve in the direction sought with a large enough effect in the repeat runs; inconclusive means weak or mixed curves; inactive means no such curve, though single readings can be large; an effect the other way counts as inactive or inconclusive.

What was measured:
[1] = qHTS assay to identify small molecule agonists of the androgen receptor (AR) signaling pathway in the presence of an antagonist - cell viability counter screen (AID 1259379);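 further: MDA-kb2 human breast cancer cells carrying an MMTV luciferase reporter; series mostly up to about 92 µM; nearly all actives have a fitted effect of over 25% in size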
Method in brief: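 Cytotoxicity counter-screen run in the same wells as the nilutamide-challenged (3.0 µM final) AR agonist assay in MDA-kb2 cells. Compounds tested at 15 concentrations for 16 h, 37 °C without CO2; CellTiter-Fluor fluorescence read.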

[2] = qHTS assay to identify small molecule agonists of the estrogen receptor beta (ER-beta) signaling pathway - cell viability counter screen (AID 1259380); further: nearly all actives have a fitted effect of over 30% in size
Method in brief: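 Cell viability counter screen: CellTiter-Glo luminescence (30 min, room temperature) measured in the same wells as the beta-lactamase readout, after 16 hr compound exposure at 37C of ER-beta-bla HEK293T cells in 2% charcoal-stripped FBS medium.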

[3] = qHTS assay to identify small molecule agonists of the estrogen receptor alpha (ER-alpha) signaling pathway in the presence of an antagonist - cell viability counter screen (AID 1259386); further: series mostly up to about 92 µM; nearly all actives have a fitted effect of over 30% in size
Method in brief: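 Compounds tested at 15 concentrations for 22 h at 37C alongside 10.0nM (final) ICI-182,780 antagonist, in VM7Luc4E2 cells grown in phenol red-free, charcoal-stripped medium. Viability read by CellTiter-Fluor fluorescence after 1 h reagent incubation.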

[4] = molecular target: Progesterone receptor (Homo sapiens) (UniProt P06401); experiment: qHTS assay to identify small molecule agonists of the progesterone receptor (PR) signaling pathway (AID 1346784; calls by dose curve; further: nearly all actives have a fitted effect of over 30% in size)
Method in brief: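 PR-UAS-bla HEK 293T cells (beta-lactamase reporter under UAS) in 2% charcoal-stripped FBS, dosed with 23 nL compound after 6 hr, incubated 16hr at 37C. LiveBLAzer B/G FRET substrate added, fluorescence read after 2 hours.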

[5] = molecular target: Progesterone receptor (Homo sapiens) (UniProt P06401); experiment: qHTS assay to identify small molecule antagonists of the progesterone receptor (PR) signaling pathway (AID 1346795; active means well fitted inhibition curve with a large enough effect in the signal ratio in the repeat runs, not every such curve was filed as active; the % refers to the signal ratio)
Method in brief: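 PR-UAS-bla HEK293T cells with beta-lactamase reporter under UAS control, in 2% charcoal-stripped FBS, treated with compounds plus 1 nM promegestone (R5020, final) for 16 hr at 37C. Read-out: FRET beta-lactamase substrate fluorescence after 2 hr at room temperature.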

[6] = qHTS assay to identify small molecule agonists of the progesterone receptor (PR) signaling pathway - cell viability counter screen (AID 1346799; calls by dose curve; further: nearly all actives have a fitted effect of over 45% in size)
Method in brief: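 Counter screen in the PR-UAS-bla HEK293T wells (2% charcoal-stripped FBS, 16 h compound exposure at 37 C) after the bla read. CellTiter-Glo added, 30 min at room temperature, luminescence read as cell viability.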

[7] = qHTS assay to identify small molecule antagonists of the TGF-beta/Smad signaling pathway - cell viability counter screen (AID 1346824); further: nearly all actives have a fitted effect of over 50% in size
Method in brief: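 SBE-bla HEK 293T cells, incubated overnight, then compound plus 0.25 ng/mL TGF-beta1 (stock added) for 5 hr at 37 C. Viability was read in the same wells by CellTiter-Glo luminescence after 30 min at room temperature.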

[8] = qHTS assay to identify small molecule agonists of the TGF-beta/Smad signaling pathway - cell viability counter screen (AID 1346829); further: top concentration of the series differs between compounds; nearly all actives have a fitted effect of over 45% in size
Method in brief: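 CellTiter-Glo luminescence readout; SBE-bla HEK 293T cells, overnight plating, compound 5 hr at 37 C/5% CO2, then bla substrate 2 hr RT, then CellTiter-Glo 30 min RT.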

[9] = qHTS assay to identify small molecule agonists of the TGF-beta/Smad signaling pathway (AID 1346859; active means well fitted activation curve with a large enough effect in the signal ratio in the repeat runs, not every such curve was filed as active; the % refers to the signal ratio; further: series mostly up to about 77 µM)
Method in brief: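 SBE-bla HEK293T cells plated overnight, then compound exposure for 5 h at 37 C. Beta-lactamase reporter read with LiveBLAzer B/G FRET substrate after 2 h at room temperature, fluorescence at 405 nm excitation, 460/530 nm emission.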

[10] = molecular target: Thyrotropin-releasing hormone receptor (Homo sapiens) (UniProt P34981); experiment: qHTS assay to identify small molecule antagonists of the thyrotropin-releasing hormone receptor (TRHR) signaling pathway (AID 1346877; active means well fitted inhibition curve with a large enough effect in the repeat runs, not every such curve was filed as active; further: series mostly up to about 51 µM)
Method in brief: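 Antagonist mode: after a 5 min room-temperature compound exposure, cells were stimulated with 1 nM (final) TRH. Dye-loaded TRHR-HEK293 cells were used, and calcium-dependent fluorescence was followed for 3 min, with 15-point titrations run in triplicate.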

[11] = molecular target: Thyrotropin-releasing hormone receptor (Homo sapiens) (UniProt P34981); experiment: qHTS assay to identify small molecule agonists of the thyrotropin-releasing hormone receptor (TRHR) signaling pathway (AID 1346891; calls by dose curve; further: series mostly up to about 58 µM)
Method in brief: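 HEK293 cells expressing TRHR plated 18 h at 37 C/5% CO2, calcium dye-loaded 2 h at 37 C, then compound added (agonist mode); kinetic calcium fluorescence read 3 min at 1 s intervals; 15 concentrations in triplicate.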

[12] = Human pregnane X receptor (PXR) small molecule agonists, qHTS cell viability counter screen (AID 1346977); further: nearly all actives have a fitted effect of over 50% in size
Method in brief: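 PXR-Luc HepG2 cells (2,000/well, 5% charcoal-stripped FBS) preincubated 5 hr, then exposed to compounds 24 hr at 37 C. Viability read in the same wells by CellTiter-Fluor fluorescence, reagent added at 23 hr, 1 hr incubation.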

[13] = qHTS assay to identify small molecule antagonists of the estrogen receptor beta (ER-beta) signaling pathway - cell viability counter screen (AID 1259382);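 further: HEK293T cells carrying ER-beta-UAS-bla reporter stimulated with estradiol; series mostly up to about 92 µM; nearly all actives have a fitted effect of over 55% in size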
Method in brief: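 Cytotoxicity was measured in the same wells by CellTiter-Glo luminescence after 30 min at room temperature. Cells were ER-beta-bla HEK293T in charcoal-stripped serum, given compound together with 1 nM E2 and incubated 16 h at 37C.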

[14] = qHTS assay to identify small molecule agonists or antagonists of the thyroid stimulating hormone receptor (TSHR) signaling pathway - wild type cell line counter screen (AID 1259384; calls by dose curve)
Method in brief: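 Wild-type Hek293 cells, 800/well, 18 h at 37C, then compound with Ro20-1724 for 30 min RT. cAMP by HTRF (cAMP-d2/anti-cAMP cryptate), 1 h RT, fluorescence read. 15 concentrations, triplicates.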

[15] = molecular target: Thyrotropin receptor (Homo sapiens) (UniProt P16473); experiment: qHTS assay to identify small molecule antagonists of the thyroid stimulating hormone receptor (TSHR) signaling pathway (AID 1259385; calls by dose curve; further: nearly all actives have a fitted effect of over 20% in size)
Method in brief: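 TSHR-HEK293 cells (800/well) plated 18 h, then compounds with Ro20-1724 and TSH at 1.5 ng/mL final, 30 min at room temperature. cAMP quantified by HTRF (cAMP-d2/anti-cAMP-cryptate, 1 h); 15 concentrations in triplicate.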

[16] = qHTS assay to identify small molecule antagonists of the progesterone receptor (PR) signaling pathway - cell viability counter screen (AID 1346798); further: series mostly up to about 92 µM; nearly all actives have a fitted effect of over 50% in size
Method in brief: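 PR-UAS-bla HEK293T cells, 3,000/well in 2% charcoal-stripped FBS medium, dosed with compounds plus R5020 agonist and incubated 16 h at 37C. Viability then measured in the same wells by CellTiter-Glo luminescence after 30 min at RT.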

[17] = molecular target: Estrogen receptor (Homo sapiens) (UniProt P03372); experiment: qHTS assay to identify small molecule agonists of the estrogen receptor alpha (ER-alpha) signaling pathway in the presence of an antagonist (AID 1259383; calls by dose curve; further: top concentration of the series differs between compounds; nearly all actives have a fitted effect of over 15% in size)
Method in brief: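 Agonist-mode confirmation run in the presence of 10.0nM (final) ICI-182,780 antagonist. The reporter was ERE-driven luciferase in VM7Luc4E2 cells, grown in charcoal-stripped serum. Cells were exposed to 15-concentration compound series for 22hr, then ONE-Glo luminescence was read.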
On the % scale 0 is the no-effect control and ±100 the full control effect.

Chain of Progesterone receptor (Homo sapiens) (P06401 whole entry, looked up): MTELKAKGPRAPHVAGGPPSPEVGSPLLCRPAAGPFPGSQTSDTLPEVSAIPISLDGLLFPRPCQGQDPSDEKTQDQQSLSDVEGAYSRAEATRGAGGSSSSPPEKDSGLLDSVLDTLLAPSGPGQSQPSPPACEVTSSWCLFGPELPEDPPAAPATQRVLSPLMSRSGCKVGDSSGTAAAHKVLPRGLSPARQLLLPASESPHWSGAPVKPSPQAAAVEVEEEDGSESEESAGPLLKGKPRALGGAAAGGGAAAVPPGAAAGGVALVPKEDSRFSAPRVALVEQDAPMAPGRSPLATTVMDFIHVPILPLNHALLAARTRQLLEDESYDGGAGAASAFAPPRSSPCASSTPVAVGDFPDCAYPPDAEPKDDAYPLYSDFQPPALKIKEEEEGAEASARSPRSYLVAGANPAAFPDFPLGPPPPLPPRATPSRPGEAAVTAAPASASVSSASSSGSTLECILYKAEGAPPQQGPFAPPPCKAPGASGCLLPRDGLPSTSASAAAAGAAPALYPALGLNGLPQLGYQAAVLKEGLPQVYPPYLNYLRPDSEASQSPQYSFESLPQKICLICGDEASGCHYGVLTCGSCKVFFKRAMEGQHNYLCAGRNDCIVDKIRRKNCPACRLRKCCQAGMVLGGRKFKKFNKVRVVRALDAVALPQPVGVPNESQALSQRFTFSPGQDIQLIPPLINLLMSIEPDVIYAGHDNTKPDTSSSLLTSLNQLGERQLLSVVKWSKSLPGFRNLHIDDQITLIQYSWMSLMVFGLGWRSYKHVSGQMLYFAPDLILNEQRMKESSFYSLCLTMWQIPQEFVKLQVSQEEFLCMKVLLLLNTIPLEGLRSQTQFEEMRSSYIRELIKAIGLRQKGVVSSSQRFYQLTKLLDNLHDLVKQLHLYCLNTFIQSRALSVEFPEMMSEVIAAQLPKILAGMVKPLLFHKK
Chain of Thyrotropin-releasing hormone receptor (Homo sapiens) (P34981 whole entry, looked up): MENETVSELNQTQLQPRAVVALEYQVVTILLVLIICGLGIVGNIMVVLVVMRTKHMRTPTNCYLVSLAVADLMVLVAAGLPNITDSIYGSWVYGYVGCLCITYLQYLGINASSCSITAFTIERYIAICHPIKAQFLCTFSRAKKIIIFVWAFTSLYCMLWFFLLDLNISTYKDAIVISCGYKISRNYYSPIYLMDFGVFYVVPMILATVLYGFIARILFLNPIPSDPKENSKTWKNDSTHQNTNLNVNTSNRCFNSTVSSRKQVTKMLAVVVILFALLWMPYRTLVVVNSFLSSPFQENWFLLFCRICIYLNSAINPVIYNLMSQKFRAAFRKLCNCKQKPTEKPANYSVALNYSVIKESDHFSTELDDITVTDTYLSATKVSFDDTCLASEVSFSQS
Chain of Thyrotropin receptor (Homo sapiens) (P16473 whole entry, looked up): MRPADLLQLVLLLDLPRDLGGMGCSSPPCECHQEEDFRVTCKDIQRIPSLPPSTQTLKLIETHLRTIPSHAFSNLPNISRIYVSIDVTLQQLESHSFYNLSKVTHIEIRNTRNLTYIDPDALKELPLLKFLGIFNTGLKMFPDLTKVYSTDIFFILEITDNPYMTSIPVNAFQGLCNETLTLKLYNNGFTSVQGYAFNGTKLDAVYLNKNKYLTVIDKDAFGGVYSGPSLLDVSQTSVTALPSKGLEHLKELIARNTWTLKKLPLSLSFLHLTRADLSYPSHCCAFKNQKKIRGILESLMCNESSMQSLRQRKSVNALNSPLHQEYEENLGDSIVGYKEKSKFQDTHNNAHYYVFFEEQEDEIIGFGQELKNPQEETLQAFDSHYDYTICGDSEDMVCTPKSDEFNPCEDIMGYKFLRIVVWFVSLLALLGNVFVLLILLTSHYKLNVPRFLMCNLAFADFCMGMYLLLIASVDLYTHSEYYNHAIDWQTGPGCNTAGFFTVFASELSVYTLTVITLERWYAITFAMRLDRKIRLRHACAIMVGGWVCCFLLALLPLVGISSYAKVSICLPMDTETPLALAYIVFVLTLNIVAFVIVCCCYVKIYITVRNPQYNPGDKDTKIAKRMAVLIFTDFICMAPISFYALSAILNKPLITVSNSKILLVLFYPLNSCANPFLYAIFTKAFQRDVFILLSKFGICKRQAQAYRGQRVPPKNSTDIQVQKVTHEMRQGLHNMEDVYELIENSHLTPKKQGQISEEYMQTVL
Chain of Estrogen receptor (Homo sapiens) (P03372 whole entry, looked up): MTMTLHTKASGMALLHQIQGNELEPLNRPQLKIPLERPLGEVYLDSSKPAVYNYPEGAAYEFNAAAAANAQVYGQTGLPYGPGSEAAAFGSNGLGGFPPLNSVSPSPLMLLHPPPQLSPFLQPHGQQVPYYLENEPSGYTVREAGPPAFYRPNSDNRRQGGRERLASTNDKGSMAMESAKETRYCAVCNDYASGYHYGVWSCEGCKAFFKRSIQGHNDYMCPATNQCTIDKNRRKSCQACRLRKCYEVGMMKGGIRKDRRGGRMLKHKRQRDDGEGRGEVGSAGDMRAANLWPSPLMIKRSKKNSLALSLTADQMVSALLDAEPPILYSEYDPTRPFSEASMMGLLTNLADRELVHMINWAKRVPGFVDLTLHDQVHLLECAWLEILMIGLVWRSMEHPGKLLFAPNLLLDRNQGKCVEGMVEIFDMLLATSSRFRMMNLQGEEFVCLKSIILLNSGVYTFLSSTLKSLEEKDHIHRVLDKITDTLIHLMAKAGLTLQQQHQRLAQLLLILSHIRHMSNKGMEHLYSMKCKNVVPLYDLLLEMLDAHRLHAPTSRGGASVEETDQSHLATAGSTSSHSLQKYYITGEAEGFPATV

CC12CCC(C(=O)C1=O)C2(C)C (stereo not given)
inactive: Potency [1] | Potency [2] | Potency [3] | Potency [4] | Potency [5] | Potency [6] | outcome [7] | outcome [8] | outcome [9] | outcome [10] | Potency [11] | Potency [12]

CC(C)COC(=O)c1ccc(N)cc1
inactive: Potency [1] | Potency [2] | outcome [13] | outcome [14] | outcome [15] | Potency [3] | Potency [5] | Potency [16] | Potency [6] | outcome [7] | outcome [8] | outcome [9] | outcome [10] | Potency [11] | Potency [12]

C[N+]1(CC2COC(c3ccccc3)(c3ccccc3)O2)CCCCC1 (stereo not given)
inactive: activity change, negative = cytotoxicity [1] 4% [at 19 µM] | activity change, negative = cytotoxicity [2] 12% [at 19 µM] | activity change, negative = cytotoxicity [3] 7.11% [at 19 µM] | activity change, negative = inhibition [5] 3.69% [at 18.9 µM] | activity change, negative = cytotoxicity [6] -1.98% [at 19 µM] | viability change, negative = cytotoxic [7] 7.39% [at 15.8 µM] | activity change, negative = cytotoxicity [8] -19% [at 15.8 µM] | activation [9] 1.32% [at 15.8 µM] | activation [11] 10.8% [at 11.8 µM] | activity change, negative = cytotoxicity [12] -0.185% [at 19 µM]

O=S(=O)(O)c1cccc2c(S(=O)(=O)O)cccc12
inactive: Potency [1] | Potency [2] | outcome [13] | outcome [14] | outcome [15] | Potency [3] | Potency [4] | Potency [5] | Potency [6] | outcome [7] | outcome [8] | outcome [9] | Potency [11]

NC(=O)N[C@@H](CCC(=O)O)C(=O)O
inactive: Potency [1] | Potency [2] | outcome [14] | outcome [15] | Potency [3] | Potency [4] | Potency [5] | Potency [6] | outcome [7] | outcome [9] | Potency [12]

COc1ccc2cc1Oc1cc3c(cc1OC)CC[N+](C)(C)[C@H]3Cc1ccc(cc1)Oc1c(OC)c(OC)cc3c1[C@@H](C2)[N+](C)(C)CC3
inactive: Potency [1] | Potency [2] | outcome [17] | outcome [14] | outcome [15] | Potency [3] | Potency [4] | Potency [5] | Potency [16] | Potency [6] | outcome [7] | outcome [8] | outcome [9] | Potency [11] | Potency [12]

C[C@H]1C[C@H]2[C@@H]3CCC4=CC(=O)C=C[C@]4(C)[C@H]3C(=O)C[C@]2(C)[C@@]1(O)C(=O)CO
inactive: Potency [1] | Potency [2] | outcome [17] | outcome [14] | outcome [15] | Potency [3] | Potency [4] | Potency [5] | Potency [16] | outcome [7] | outcome [8] | outcome [9] | Potency [12]

Cc1c(N)c(=O)n(-c2ccccc2)n1C
inactive: Potency [1] | Potency [2] | outcome [13] | outcome [14] | outcome [15] | Potency [3] | Potency [4] | Potency [5] | Potency [16] | Potency [6] | outcome [7] | outcome [8] | outcome [9] | outcome [10] | Potency [11] | Potency [12]

CC(C(=O)O)c1cccc(Oc2ccccc2)c1 (stereo not given)
inactive: Potency [1] | Potency [2] | outcome [13] | Potency [3] | Potency [4] | Potency [5] | Potency [16] | Potency [6] | outcome [7] | outcome [8] | outcome [9] | outcome [10] | Potency [12]

NC(N)=NCCN1CCCCCCC1
inactive: activity change, negative = cytotoxicity [1] -1.24% [at 0.35 µM] | activity change, negative = cytotoxicity [2] 2.58% [at 0.349 µM] | activity change, negative = cytotoxicity [13] 9.29% [at 0.349 µM] | cAMP activity change [14] 3.9% [at 0.349 µM] | activity change, negative = cytotoxicity [3] 3.85% [at 0.349 µM] | activation [4] -1.69% [at 0.349 µM] | activity change, negative = inhibition [5] 0.475% [at 0.348 µM] | activity change, negative = cytotoxicity [16] -0.514% [at 0.348 µM] | activity change, negative = cytotoxicity [6] 0.507% [at 0.349 µM] | activity change, negative = cytotoxicity [8] -17.1% [at 0.29 µM] | activation [9] 0.678% [at 0.29 µM] | activity change, negative = cytotoxicity [12] -0.749% [at 0.349 µM]
